Reference: PubChem BioAssay AID624040 (The Scripps Research Institute Molecular Screening Center, 2012)
Hit rate of the full screen: of about 360,000 compounds, about 2,100 (0.58%) were called active.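 The calls were made as follows: active = inhibition above a per-plate cutoff, the mean of that plate's test compounds plus 3 SD (cut at about 27% in these data); inactive = the rest.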 The sample as a whole holds a higher share of actives than the screen did.

biological target: Muscarinic acetylcholine receptor M5 (Homo sapiens) (UniProt P08912); assay: human M5 muscarinic receptor antagonists, primary screen, CHO cells, Fluo-8 calcium fluorescence (AID 624040); conditions: CHO-hM5 cells, ACh EC80, at 3 µM, active compounds read high;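 also: 0% = acetylcholine EC80 with DMSO and 100% = DMSO without agonist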
Sequence (P08912 whole entry, looked up): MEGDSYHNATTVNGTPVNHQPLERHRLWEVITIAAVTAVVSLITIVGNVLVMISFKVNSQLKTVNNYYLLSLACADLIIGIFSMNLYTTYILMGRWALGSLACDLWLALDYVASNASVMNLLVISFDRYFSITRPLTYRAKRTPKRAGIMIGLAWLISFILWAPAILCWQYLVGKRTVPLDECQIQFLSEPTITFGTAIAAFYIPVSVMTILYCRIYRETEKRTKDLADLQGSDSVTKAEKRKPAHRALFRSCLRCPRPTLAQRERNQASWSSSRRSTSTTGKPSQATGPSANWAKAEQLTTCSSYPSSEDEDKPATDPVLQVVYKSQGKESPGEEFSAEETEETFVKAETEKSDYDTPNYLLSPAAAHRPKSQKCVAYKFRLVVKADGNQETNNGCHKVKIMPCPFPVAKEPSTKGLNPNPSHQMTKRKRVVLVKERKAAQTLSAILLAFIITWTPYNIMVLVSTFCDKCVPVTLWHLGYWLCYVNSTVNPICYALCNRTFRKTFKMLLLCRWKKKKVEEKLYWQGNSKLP

inhibition, active:
COc1ccc(NC(=O)/C(Cl)=C(/Cl)S(=O)Cc2ccc(C)cc2)cn1 (stereo not given) 34.9%, CN1CCN(C(=O)N2c3ccccc3CCc3ccccc32)CC1 98.8%, Cc1cc2cc(CNC(=O)c3cccs3)ccc2[nH]1 97.7%, N#CC1(Nc2ccc3c4c(cccc24)CC3)CCCCC1 40.5%, CC(C)c1ccc(C=NNc2ccc([N+](=O)[O-])cn2)cc1 27.5%, CC(C)(C)[C@H]1C=C(C(=O)NCc2ccccc2)O[C@@H](OCc2ccc(CO)cc2)C1 27%, CCn1c(CNC(=O)c2cc(OC)c(OC)c(OC)c2)cc2cc(C)ccc21 48%, CC(=O)OC(C)C[N+](C)(C)C (stereo not given) 95.7%, COc1ccc(CNc2ncnc3ccccc23)cc1 33.8%, CSc1nsc(NC(=O)Nc2ccccc2)n1 31.1%, CC1(C)CC(N2CCN(C(c3ccccc3)c3ccccc3)CC2)=CC(=[N+]2CCCCC2)C1 31.9%, CCCCn1nnnc1C(c1cccc(OC)c1OC)N1CCN(C/C=C/c2ccccc2)CC1 (stereo not given) 47%, CN(C)CCOC(=O)C(c1ccccc1)C1(O)CCCC1 (stereo not given) 98.1%, COc1ccc(C(c2nnnn2C2CCCC2)N2CCN(C/C=C/c3ccccc3)CC2)cc1 (stereo not given) 42%, OC[C@@H]1CN(Cc2ccc(-c3ccccc3)cc2)C[C@H](n2cnc3c(NC4CCCC4)ncnc32)O1 31.4%, Cc1cccc(CSc2nc3c(c(=O)n2C)SCC3)c1 36.1%

inhibition, inactive:
COC(=O)c1c(-c2cccs2)csc1NC(=O)CSc1ncnc2sc(C)c(C)c12 -0.42%, N#Cc1ccc(COC(=O)Cn2nnc(-c3ccccc3)n2)cc1 1.41%, CCOc1ccc(CN(Cc2ccco2)S(=O)(=O)c2ccc(-n3cnnn3)c(OC)c2)cc1 4.28%, CN(c1ccccc1)S(=O)(=O)c1cccc(C(=O)NNC(=O)c2ccncc2)c1 1.22%, Cc1ccc(C(=O)Nc2c(-c3ccccc3)[nH][nH]c2=O)cc1 -12.3%, COn1c(=O)c(=O)n(OC)c2ccccc21 6.69%, COc1ccc(NC(=O)CC(NC(C)c2ccccc2)C(=O)O)cc1 (stereo not given) 4.75%, CCN(CC)CCOC(=O)c1ccc(NC(=O)CNC(=O)c2ccccc2)cc1 10.2%, COC(=O)C1=C(C)N(c2ccc(C)cc2)/C(=C/c2ccc(O)cc2)C1=O 3.87%, CC[C@]12c3[nH]c4ccc(Cl)cc4c3CCN1C(=O)[C@@H](CC(=O)NCCCOC)C[C@@H]2C(=O)N1CCN(C(=O)C2CC2)CC1 0.99%, COC(C/C=C/C(=O)[C@@H](C)OCc1ccccc1)OC 3.64%, Cc1ccc(C(=O)N/C(=C/c2ccco2)C(=O)NCCc2c[nH]c3ccccc23)cc1C 0.84%, O=C(NCCN1CCN(C(=O)c2cccc([N+](=O)[O-])c2)CC1)C(=O)NCc1ccc(Cl)cc1 10.1%, O=S(=O)(Nc1ccccc1)c1ccc(NS(=O)(=O)c2cccs2)cc1 3.98%, CC(=O)c1ccc(S(=O)(=O)Nc2ccc(C(=O)NCC(c3ccccc3)N(C)C)cc2)cc1 (stereo not given) 0.82%, CCOc1cc(C(=O)Nc2ccc(S(=O)(=O)Nc3cnc4ccccc4n3)cc2)cc(OCC)c1OCC 0.97%, C=CCSc1nsc(NC(=O)Nc2cccc(C(C)=O)c2)n1 21.8%, O=C(CCC1CCCCC1)Nc1cc(C(F)(F)F)ccc1N1CCOCC1 10.2%, C=CCCN(Cc1ccccc1)S(=O)(=O)c1ccccc1Br 13.3%, CN1CCN(C(=O)C2=C[C@H](c3ccc4c(c3)OCO4)C[C@H](OCc3ccc(CO)cc3)O2)CC1 3.48%, CCc1ccc(N(C(=O)c2csnn2)C(C(=O)NC2CCCCC2)c2cccnc2)cc1 (stereo not given) -0.48%, CCC(=O)c1ccc(OCC(=O)N(CC)CC2COc3ccccc3O2)cc1 (stereo not given) -6.74%, COc1ccc(C)cc1NC(=O)C(OC(=O)c1cccc(S(=O)(=O)N(C)c2ccccc2)c1)c1ccccc1 (stereo not given) -1.67%, CCCN(CCc1ccccc1)C1CCc2c(O)cccc2C1 (stereo not given) 2.43%, Cc1ccc2cc(CCNC(=O)c3ccc4c(c3)OCO4)c(=O)[nH]c2c1 -4.27%, COc1cccc(COC(=O)C2CCN(S(=O)(=O)c3ccc(Cl)cc3)CC2)c1OC 10.6%, COc1ccc(C(=O)NC2CC2)cc1OC1CCN(C/C=C/c2ccccc2)CC1 3.15%, COc1ccc(CN(C)C(=O)Cc2ccsc2)c(OC)c1OC 6.37%, Cc1cc(Br)ccc1NC(=O)c1sc2ncn(CC(=O)N3CCN(c4ccccn4)CC3)c(=O)c2c1C -9.8%, CC(C)(C)C(=O)c1c(N)[nH]c(C(=O)c2ccccc2)c1-c1ccc(F)cc1 -1.9%, COc1ccc(-c2[nH]ncc2CN(C)Cc2cccnc2)c(F)c1 -5.23%, CCCNC(=O)NCc1ccc(N2CCCC2=O)cc1 -1.94%, COc1ccc(OC)c(C2N(c3ccccn3)C(=O)C3CCCN32)c1 (stereo not given) 2.53%, Cc1ccc(C)c2[nH]c(=O)c(CCNC(=O)c3cccs3)cc12 2.31%, CC1=C(C)CC(C(=O)NNC(=O)c2csc3c2CCC(C(C)(C)C)C3)C(C(=O)O)C1 (stereo not given) -0.27%, Cc1ccc(S(=O)(=O)N2CCCC(C(=O)N3CCN(C)CC3)C2)cc1 (stereo not given) -2.93%, Cc1ccc(C)n1-c1ccncc1 2.29%, O=C(O)C(c1cccs1)C1(O)CCCCC1 (stereo not given) 9.55%, CC1(C(=O)Nc2ccccc2Br)CCN1C(=O)CC1CC1 (stereo not given) 4.22%, CN(C)CCNc1ccc(-c2n[nH]c(=O)c3ccccc23)cc1[N+](=O)[O-] 5.87%, Cc1cc(-c2ccc(S(=O)(=O)N3CCc4ccccc4C3)s2)on1 5.38%, CCOC(=O)CCP(=O)(O)C(O)(c1ccccc1)c1ccccc1 -4.02%, CCCCCc1c(-c2ccc(OC)c(OC)c2)ncn1CCc1ccccc1OC 15.1%, COc1ccc(OCC(O)CNC(=O)Nc2ccc(Cl)cc2)cc1 (stereo not given) 12.7%, COc1ccccc1CNC(=O)c1ccc(Cl)c(S(=O)(=O)N2CCCC2)c1 -2.46%, CCCc1cc(C(=O)N2CCCC(CO)(CCCc3ccccc3)C2)n(C)n1 (stereo not given) 17%, CC(C)c1ccc(NC(=O)CCN2C(=O)c3ccc([N+](=O)[O-])cc3C2=O)cc1 -6.62%, CC(C)(C)N(CC#CCC(O)(c1ccccc1)C1CCCC1)CCO (stereo not given) 8.39%, CC(Sc1sc(=S)sc1SC(C)C(=O)O)C(=O)O (stereo not given) 0.68%, C[C@@H]1CC[C@@]2(OC1)O[C@H]1C[C@H]3[C@@H]4CC=C5C[C@@H](O)[C@H](O)C[C@]5(C)C4CC[C@]3(C)[C@H]1[C@@H]2C (stereo not given in full) -3.19%, Fc1cccc2ncnc(OCc3ccccc3)c12 4.79%, COc1cc(C(=O)N2CCOC23CCN(Cc2ccccc2)CC3)cc(OC)c1OC 4.88%, CCN1CCN(C(=O)N[C@@H](C(=O)N[C@@H]2C(=O)N3C(C(=O)O)=C(CSc4nnnn4C)CS[C@H]23)c2ccc(O)cc2)C(=O)C1=O -7.79%, CCOC(=O)c1ccc(N/C(=N/S(=O)(=O)c2ccccc2)c2ccccc2)cc1 -3.7%, OC[C@@H]1CN(Cc2ccc3c(c2)OCO3)C[C@H](n2cnc3c(NCc4ccco4)ncnc32)O1 -1.64%, O=S1(=O)CC/C(=N\Nc2ccc(F)cc2)c2ccsc21 -3.05%, CCCn1nc(C(=O)N2CCCc3ccccc32)c2ccccc2c1=O 12.6%, COCCn1nnnc1C(c1ccccc1Cl)N1CCN(c2ccccc2OC)CC1 (stereo not given) -11.5%, Cc1ccc(-c2cnc(C(O)c3cccc(C)c3C)[nH]2)cc1 (stereo not given) -3.72%, COCCn1c(C)cc(C(=O)CSc2nc3ccccc3c(=O)n2C(C)COC)c1C (stereo not given) 9.46%, CCCn1nc(NC(=O)C(C)C)c2cc3cc(OC)ccc3nc21 14.6%, O=C1CS(=O)CN1c1ccc(Oc2ccccc2)cc1 (stereo not given) -0.11%, CC(C)(C)c1cc2cccnc2n1Cc1cccc(F)c1 -7.37%, CCOc1ccc(CN2CCNC(=O)C2CC(=O)NCCCC2CCCC2)cc1 (stereo not given) 9.04%, O=C(CCc1ccc(S(=O)(=O)N2CCOCC2)cc1)NN=C1CCCCCCC1 -2.08%, COc1cccc(OCC(=O)NCCS(=O)(=O)N2CCN(c3ccccc3)CC2)c1 -6.65%, CC(C)N(Cc1nc(-c2ccc3c(c2)OCO3)no1)CC1CCC(=O)N1 (stereo not given) 16%, OC[C@@H]1CN(C2CCCC2)C[C@H](n2cnc3c(NC4CCC4)ncnc32)O1 9.41%, OC[C@@H]1CN(Cc2ccc(F)cc2)C[C@H](n2cnc3c(NC4CCCC4)ncnc32)O1 4.45%, O=C(NNC(=S)Nc1ccccc1)c1cccc(S(=O)(=O)N2CCOCC2)c1 -3.26%, Cc1ccc(C(=O)NCC(=O)OCC(=O)NC2CCCCCCC2)cc1 7.24%, COCCn1c(SCC(=O)Nc2ccc(F)cc2F)nc2c(c1=O)SCC2 -2.37%, COCCn1c(SCC(=O)Nc2ccccc2F)nc2c(c1=O)SCC2 -1.26%, CN(CCCNC(=O)CN1C(=O)CC(C)(C)S(=O)(=O)c2ccccc21)C1CCCCC1 3.09%
